Test results: PubChem BioAssay AID588477 (NMMLSC, 2011)
Active and inactive are the calls of the source.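 The calls were made as follows: active = valid curve fit with half-effect dose at most 10 µM and total binding change across doses of 30 points or more; inactive = the rest.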

Experiment: inhibitors of Bodipy-GTP binding across eight GTPases, SAR follow-up, selectivity assay for Cdc42 probe extension project, biochemical, round 1 SAR, Mg buffer, multiplex flow cytometry (AID 588477)
Conditions: GST-GTPase beads, Ras constitutively active; series mostly up to 100 µM

outcome, inactive:
O=C(C#Cc1ccccc1)c1cccc([N+](=O)[O-])c1
NS(=O)(=O)c1ccc(N2N=C(c3ccccc3)CC2c2ccccc2)cc1 (stereo not drawn)
COc1ccc(C2CC(c3ccccc3)=NN2c2ccc(S(N)(=O)=O)cc2)cc1 (stereo not drawn)
